Calls of active or inactive are those of the source. Rule for the calls: active = hit-call score of the fitted dose curve at least 0.9, where 1 is the maximum; inactive = score below 0.9.

Read-out in assay [1]: C-C motif chemokine 2 (Homo sapiens) (UniProt P13500)
Nature of the assay: BSK_KF3CT_MCP1: BioMAP Diversity Plus: KF3CT Assay for Monocyte Chemoattractant Protein 1 (MCP1/CCL2) Biomarker Activity (AID 2283073). Conditions: primary human keratinocytes with fibroblasts; actives raise or lower the signal. In outline:
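Human keratinocyte plus foreskin fibroblast primary co-culture exposed to chemical for 24 h. MCP-1 levels measured by ELISA. Bidirectional curve fitting relative to DMSO negative control as baseline.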

Read-out in assay [2]: Matrix Metallopeptidase 9 (MMP9), MMP9 (gene 4318)
Nature of the assay: BSK_KF3CT_MMP9: BioMAP Diversity Plus: KF3CT Assay for Matrix Metallopeptidase 9 (MMP9) Biomarker Activity (AID 2283074). The conditions noted are these: primary human keratinocytes with fibroblasts; actives raise or lower the signal. In outline: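 MMP-9 quantified by ELISA after 24 h chemical treatment of primary human skin keratinocyte/fibroblast co-cultures; gain or loss fitted against DMSO, with parallel SRB staining (0.1% SRB, 560 nm) for overt cytotoxicity.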

Read-out in assay [3]: urokinase plasminogen activator (uPA), PLAU (gene 5328)
Nature of the assay: BSK_KF3CT_uPA: BioMAP Diversity Plus: KF3CT Assay for urokinase plasminogen activator (uPA) Biomarker Activity (AID 2283075). The conditions noted are these: primary human keratinocytes with fibroblasts; actives raise or lower the signal. In outline: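 ELISA read-out of uPA 24 h after dosing human skin keratinocytes co-cultured with foreskin fibroblasts. Signal change fitted both ways relative to DMSO; sulforhodamine B on parallel cultures marks overt cytotoxicity.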

Read-out in assay [4]: CD40, CD40 (gene 958)
In words: BSK_LPS_CD40: BioMAP Diversity Plus: LPS Assay for CD40 Biomarker Activity (AID 2283076). The conditions noted are these: primary human HUVEC with PBMC; actives raise or lower the signal. In outline: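 Primary human umbilical vein endothelial cells co-cultured with peripheral blood mononuclear cells, LPS-stimulated, were dosed with chemical and read 24 h later. CD40 levels were measured by ELISA and fitted bidirectionally against DMSO as negative control and baseline.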

Read-out in assay [5]: E-selectin (Homo sapiens) (UniProt P16581)
In words: BSK_LPS_Eselectin: BioMAP Diversity Plus: LPS Assay for Eselectin Biomarker Activity (AID 2283077). The conditions noted are these: primary human HUVEC with PBMC; actives raise or lower the signal. In a few lines: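 Human umbilical vein endothelial cells co-cultured with peripheral blood mononuclear cells under LPS stimulation; E-selectin measured by ELISA 24 h after chemical dosing. Activity fitted bidirectionally against DMSO as negative control and baseline.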

Read-out in assay [6]: Interleukin-8 (IL8), CXCL8 (gene 3576)
In words: BSK_LPS_IL8: BioMAP Diversity Plus: LPS Assay for Interleukin-8 (IL8) Biomarker Activity (AID 2283078). The conditions noted are these: primary human HUVEC with PBMC; actives raise or lower the signal. In outline: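 Human umbilical vein endothelial cells co-cultured with PBMC were stimulated with LPS; IL-8 levels were measured by ELISA 24 h after chemical dosing. Activity was fitted bidirectionally against DMSO as negative control and baseline.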

Read-out in assay [7]: Interleukin-1 alpha (IL1a), IL1A (gene 3552)
In words: BSK_LPS_IL1a: BioMAP Diversity Plus: LPS Assay for Interleukin-1 alpha (IL1a) Biomarker Activity (AID 2283080). The conditions noted are these: primary human HUVEC with PBMC; actives raise or lower the signal. In outline: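 Human umbilical vein endothelial cells co-cultured with peripheral blood mononuclear cells were LPS-stimulated and exposed to test chemicals for 24 h. IL-1 alpha was quantified by ELISA, with bidirectional curve fitting against DMSO as the negative control and baseline.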

Read-out in assay [8]: Monocyte Chemoattractant Protein-1 (MCP1), CCL2 (gene 6347)
In words: BSK_LPS_MCP1: BioMAP Diversity Plus: LPS Assay for Monocyte Chemoattractant Protein-1 (MCP1) Biomarker Activity (AID 2283081). Conditions: primary human HUVEC with PBMC; actives raise or lower the signal. In a few lines:
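HUVEC plus PBMC co-culture (human primary cells, LPS system) exposed to test chemical for 24 h; MCP-1 measured by ELISA. Bidirectional curve fitting against DMSO baseline; parallel SRB total-protein staining flags overt cytotoxicity.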

Assay [9] can be described thus: BSK_LPS_PGE2: BioMAP Diversity Plus: LPS Assay for Prostaglandin E2 (PGE2) Biomarker Activity (AID 2283082).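 For AC50: secreted prostaglandin E2 measured by ELISA in LPS-stimulated co-culture.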 The conditions noted are these: primary human HUVEC with PBMC; actives raise or lower the signal. In outline:
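ELISA read-out of PGE2 from human umbilical vein endothelial cells co-cultured with peripheral blood mononuclear cells under LPS, 24 h post-dose. Gain or loss of signal scored relative to DMSO baseline.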

Read-out in assay [10]: Macrophage colony-stimulating factor (MCSF), CSF1 (gene 1435)
Nature of the assay: BSK_LPS_MCSF: BioMAP Diversity Plus: LPS Assay for Macrophage colony-stimulating factor (MCSF) Biomarker Activity (AID 2283083). Conditions: primary human HUVEC with PBMC; actives raise or lower the signal. In outline:
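Human umbilical vein endothelial cells co-cultured with peripheral blood mononuclear cells were exposed to compound for 24 h. M-CSF levels were measured by ELISA, and bidirectional curve fitting used DMSO as the negative control and baseline.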

Read-out in assay [11]: Tissue Factor, F3 (gene 2152)
In words: BSK_LPS_TissueFactor: BioMAP Diversity Plus: LPS Assay for Tissue Factor Biomarker Activity (AID 2283084). Conditions: primary human HUVEC with PBMC; actives raise or lower the signal. In a few lines: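 Human umbilical vein endothelial cells co-cultured with peripheral blood mononuclear cells were dosed and stimulated with LPS. Cell-surface CD142 was quantified by ELISA at 24 h. Activity was fitted bidirectionally against DMSO baseline.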

Read-out in assay [12]: Tumor necrosis factor (Homo sapiens) (UniProt P01375)
Nature of the assay: BSK_LPS_TNFa: BioMAP Diversity Plus: LPS Assay for Tumour Necrosis Factor alpha (TNFa) Biomarker Activity (AID 2283085).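 For AC50: TNFa protein level quantified by ELISA in the co-culture.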 The conditions noted are these: primary human HUVEC with PBMC; actives raise or lower the signal. In a few lines: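 HUVEC/PBMC co-culture, LPS-stimulated; 24 h post-dose; TNFa by ELISA; gain or loss of signal fitted bidirectionally vs DMSO baseline.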

Read-out in assay [13]: Vascular cell adhesion molecule 1 (VCAM1), VCAM1 (gene 7412)
In words: BSK_LPS_VCAM1: BioMAP Diversity Plus: LPS Assay for Vascular cell adhesion molecule 1 (VCAM1) Biomarker Activity (AID 2283086). Conditions: primary human HUVEC with PBMC; actives raise or lower the signal. In a few lines: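 ELISA read-out of VCAM-1 at 24 h post-dosing in an LPS-driven HUVEC/PBMC primary human co-culture; gain or loss of signal fitted bidirectionally against DMSO baseline. Cytotoxicity tracked in parallel cultures by SRB total-protein staining.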

Read-out in a further assay: CD38, CD38 (gene 952)
In words: BSK_SAg_CD38: BioMAP Diversity Plus: SAg Assay for CD38 Biomarker Activity (AID 2283087). The conditions noted are these: primary human HUVEC with PBMC; actives raise or lower the signal. In a few lines: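 Measures CD38 on a human endothelial/PBMC co-culture driven by SEB and TSST-1, 24 h after compound exposure, using ELISA with fluorescence detection; DMSO defines baseline for bidirectional curve fitting.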

Read-out in assay [14]: CD40, CD40 (gene 958)
In words: BSK_SAg_CD40: BioMAP Diversity Plus: SAg Assay for CD40 Biomarker Activity (AID 2283088). Conditions: primary human HUVEC with PBMC; actives raise or lower the signal. In a few lines: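 Human umbilical vein endothelial cells co-cultured with PBMC; CD40 levels measured by ELISA with fluorescence read-out 24 h after chemical dosing. Gain or loss of signal fitted bidirectionally against DMSO baseline.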

Read-out in another assay: CD69, CD69 (gene 969)
Nature of the assay: BSK_SAg_CD69: BioMAP Diversity Plus: SAg Assay for CD69 Biomarker Activity (AID 2283089). Conditions: primary human HUVEC with PBMC; actives raise or lower the signal. In a few lines:
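Primary human vascular co-culture (umbilical vein endothelium with peripheral blood mononuclear cells) exposed to test chemical for 24 h. CD69 levels quantified by fluorescence ELISA; DMSO served as negative control for bidirectional fitting.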

Read-out in assay [15]: Monocyte Chemoattractant Protein-1 (MCP1), CCL2 (gene 6347)
In words: BSK_SAg_MCP1: BioMAP Diversity Plus: SAg Assay for Monocyte Chemoattractant Protein-1 (MCP1) Biomarker Activity (AID 2283090). The conditions noted are these: primary human HUVEC with PBMC; actives raise or lower the signal. In a few lines:
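Values derive from bidirectional fitting of ELISA-measured MCP1 against DMSO controls. Readings were taken 24 h after dosing human vascular endothelial cells co-cultured with peripheral blood mononuclear cells under superantigen stimulation.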

Read-out in assay [16]: E-selectin (Homo sapiens) (UniProt P16581)
Nature of the assay: BSK_SAg_Eselectin: BioMAP Diversity Plus: SAg Assay for Eselectin Biomarker Activity (AID 2283091). The conditions noted are these: primary human HUVEC with PBMC; actives raise or lower the signal. In outline:
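HUVEC co-cultured with PBMC, compound dosed then read at 24 h; E-selectin measured by ELISA. Activity fitted bidirectionally against DMSO as negative control and baseline.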

Read-out in assay [17]: Monokine induced gamma interferon (MIG), CXCL9 (gene 4283)
In words: BSK_SAg_MIG: BioMAP Diversity Plus: SAg Assay for Monokine induced gamma interferon (MIG) Biomarker Activity (AID 2283092). Conditions: primary human HUVEC with PBMC; actives raise or lower the signal. In a few lines: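 Endothelial cells and PBMC were co-cultured, exposed to test chemicals, and sampled 24 h later. MIG was measured by ELISA, and responses were fitted in both directions relative to DMSO.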

Tumor necrosis factor (Homo sapiens), sequence (P01375 whole entry, looked up): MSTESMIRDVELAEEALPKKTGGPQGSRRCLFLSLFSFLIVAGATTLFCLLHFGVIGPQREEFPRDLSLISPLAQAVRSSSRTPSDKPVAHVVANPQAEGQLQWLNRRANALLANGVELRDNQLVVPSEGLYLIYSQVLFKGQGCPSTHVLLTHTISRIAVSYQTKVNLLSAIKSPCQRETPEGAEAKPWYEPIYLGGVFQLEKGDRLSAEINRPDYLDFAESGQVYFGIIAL
E-selectin (Homo sapiens), sequence (P16581 whole entry, looked up): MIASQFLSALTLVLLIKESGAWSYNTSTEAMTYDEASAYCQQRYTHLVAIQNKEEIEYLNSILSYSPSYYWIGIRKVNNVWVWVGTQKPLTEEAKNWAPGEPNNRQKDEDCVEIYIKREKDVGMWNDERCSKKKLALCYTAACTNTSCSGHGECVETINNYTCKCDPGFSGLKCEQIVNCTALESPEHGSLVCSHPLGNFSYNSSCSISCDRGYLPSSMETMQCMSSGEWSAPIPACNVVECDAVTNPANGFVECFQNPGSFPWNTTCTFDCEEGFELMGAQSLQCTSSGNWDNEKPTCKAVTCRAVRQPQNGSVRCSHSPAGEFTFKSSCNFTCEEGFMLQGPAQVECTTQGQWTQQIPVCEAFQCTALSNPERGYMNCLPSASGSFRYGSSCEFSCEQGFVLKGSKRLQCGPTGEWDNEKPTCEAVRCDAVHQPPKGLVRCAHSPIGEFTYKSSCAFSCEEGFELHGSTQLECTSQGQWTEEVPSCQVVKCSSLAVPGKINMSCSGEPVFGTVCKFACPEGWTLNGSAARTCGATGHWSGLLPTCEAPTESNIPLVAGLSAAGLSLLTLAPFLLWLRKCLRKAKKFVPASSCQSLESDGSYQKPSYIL

On to `Cc1cc(C)c(O)c(C)c1`, for which the outcome in assay [1] was “inactive”; in assay [2], “inactive”; in [3], “inactive”; with CD40, CD40 (gene 958) [4], “inactive”; in [5], “inactive”; in [6], “inactive”. Moreover, the outcome in [7] is “inactive”; in assay [8] it was “inactive”; in [10], “inactive”; in assay [11], “inactive”; in assay [13], “inactive”; in the assay with CD38, CD38 (gene 952) it was “inactive”. Also, the outcome in the assay with CD40, CD40 (gene 958) [14] is “inactive”; with CD69, CD69 (gene 969), “inactive”; in [15], “inactive”; in assay [16], “inactive”; in assay [17], “inactive”. For the same compound, the AC50 (usually the concentration at which the activity in the assay is half-maximal) in [9] is 2970 nM (active); in [12], 352 nM (active).
Turning to `O=C(OCCOCCOC(=O)c1ccccc1)c1ccccc1`, the outcome in assay [1] is “inactive”; in assay [2], “inactive”; in assay [3], “inactive”; in the assay with CD40, CD40 (gene 958) [4] it was “inactive”; in assay [5], “inactive”; in assay [6] it was “inactive”. Besides, the outcome in [7], in assay [8], in assay [9], in assay [10], in [11] and in [13] was inactive. In addition, the outcome in the assay with CD38, CD38 (gene 952) is “inactive”; in the assay with CD40, CD40 (gene 958) [14], “inactive”; in the assay with CD69, CD69 (gene 969) it was “inactive”; in assay [15], “inactive”; in assay [16] it was “inactive”; in assay [17], “inactive”.
Consider `C=C(C)C(=O)OCCC(F)(F)C(F)(F)C(F)(F)C(F)(F)C(F)(F)C(F)(F)F`, for which the outcome in [1] was “inactive”; in assay [2], “inactive”; in [3] it was “inactive”; in the assay with CD40, CD40 (gene 958) [4], “inactive”; in assay [5], “inactive”; in [6] it was “inactive”. Further, the outcome in assay [7], in assay [8], in assay [9], in [10], in [11] and in assay [12] was inactive. In addition, the outcome in [13] was “inactive”; with CD38, CD38 (gene 952), “inactive”; in the assay with CD40, CD40 (gene 958) [14], “inactive”; with CD69, CD69 (gene 969) it was “inactive”; in [15], “inactive”; in [16] it was “inactive”. The result in [17] was inactive.
